# Source: article PMC7862700, “An all-to-all approach to the identification of sequence-specific readers for epigenetic DNA modifications on cytosine”
# Tests used:
# Assay in all cases: DAPPL (digital affinity profiling via proximity ligation, sequencing); 10 mM Tris-HCl pH 7.5, 50 mM NaCl, 1 mM DTT, 4% glycerol, room temperature, 30 min; GST-TFs on glutathione beads, 16-mer random dsDNA library, 0.1% formaldehyde crosslink after washing; high values mean tight binding
# FEV = target: T1, FEV (Homo sapiens, UniProt Q99581 1-238); conditions: protein: recombinant; tags: N-terminal GST; dsDNA, one strand shown
# T1 sequence: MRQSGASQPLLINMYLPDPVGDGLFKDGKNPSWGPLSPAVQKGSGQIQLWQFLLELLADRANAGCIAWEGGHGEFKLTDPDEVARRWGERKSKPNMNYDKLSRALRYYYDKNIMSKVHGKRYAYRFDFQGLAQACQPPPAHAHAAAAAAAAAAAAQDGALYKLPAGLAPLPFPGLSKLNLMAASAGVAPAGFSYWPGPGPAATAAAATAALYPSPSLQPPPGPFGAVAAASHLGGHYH
# Outline: (§1)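 Human transcription factors were made in yeast as GST fusions, captured on glutathione beads and barcoded with DNA. With a tag-only sample included, the pool was incubated with 200 nmole of a random double-stranded 16-mer DNA library in Tris/NaCl/DTT/glycerol buffer at room temperature for 30 min, then crosslinked with 0.1% formaldehyde after washing, ligated by proximity, amplified and sequenced. For binding signal, each hexamer's read frequency for a factor is divided by its frequency for the tag-only sample.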
# ETV5 = ETV5 (Homo sapiens, UniProt P41161 1-510); conditions: protein: recombinant; tags: N-terminal GST; dsDNA, one strand shown
# ETV5, sequence (P41161 whole entry): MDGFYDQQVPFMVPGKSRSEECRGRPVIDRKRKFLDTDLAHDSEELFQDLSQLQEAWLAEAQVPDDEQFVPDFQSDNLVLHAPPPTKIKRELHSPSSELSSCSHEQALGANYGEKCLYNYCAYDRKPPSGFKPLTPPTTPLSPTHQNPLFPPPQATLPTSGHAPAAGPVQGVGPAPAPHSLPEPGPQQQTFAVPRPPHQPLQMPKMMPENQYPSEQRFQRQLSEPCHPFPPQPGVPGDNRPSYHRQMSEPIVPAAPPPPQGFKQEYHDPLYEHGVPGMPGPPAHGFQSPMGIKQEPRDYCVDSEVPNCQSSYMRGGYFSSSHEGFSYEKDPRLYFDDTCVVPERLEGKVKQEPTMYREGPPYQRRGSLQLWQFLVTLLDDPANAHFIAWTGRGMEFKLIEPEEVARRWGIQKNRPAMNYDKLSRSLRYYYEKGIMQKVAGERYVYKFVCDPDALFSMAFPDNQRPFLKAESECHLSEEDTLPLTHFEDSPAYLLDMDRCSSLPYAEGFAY
# Outline: as §1
# HSF1 = HSF1 (Homo sapiens, UniProt Q00613 1-529); conditions: protein: recombinant; tags: N-terminal GST; chain copies: 3; dsDNA, one strand shown
# HSF1, sequence (Q00613 whole entry): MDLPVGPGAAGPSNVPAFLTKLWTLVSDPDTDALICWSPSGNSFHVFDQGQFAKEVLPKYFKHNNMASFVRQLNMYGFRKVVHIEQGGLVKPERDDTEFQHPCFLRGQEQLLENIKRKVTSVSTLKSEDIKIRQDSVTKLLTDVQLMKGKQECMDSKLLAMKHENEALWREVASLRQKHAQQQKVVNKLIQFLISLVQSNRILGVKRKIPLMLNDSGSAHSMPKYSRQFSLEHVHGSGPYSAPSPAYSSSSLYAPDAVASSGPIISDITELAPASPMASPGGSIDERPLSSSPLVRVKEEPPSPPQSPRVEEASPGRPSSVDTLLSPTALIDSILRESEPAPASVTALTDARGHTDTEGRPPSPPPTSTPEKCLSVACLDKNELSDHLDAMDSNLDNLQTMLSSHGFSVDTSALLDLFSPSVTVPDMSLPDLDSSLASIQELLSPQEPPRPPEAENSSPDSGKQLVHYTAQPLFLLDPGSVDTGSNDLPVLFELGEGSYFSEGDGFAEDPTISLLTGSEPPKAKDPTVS
# Outline: as §1
# SPIC = target: T2, SPIC (Homo sapiens, UniProt Q8N5J4 1-248); conditions: protein: recombinant; tags: N-terminal GST; dsDNA, one strand shown
# T2 sequence: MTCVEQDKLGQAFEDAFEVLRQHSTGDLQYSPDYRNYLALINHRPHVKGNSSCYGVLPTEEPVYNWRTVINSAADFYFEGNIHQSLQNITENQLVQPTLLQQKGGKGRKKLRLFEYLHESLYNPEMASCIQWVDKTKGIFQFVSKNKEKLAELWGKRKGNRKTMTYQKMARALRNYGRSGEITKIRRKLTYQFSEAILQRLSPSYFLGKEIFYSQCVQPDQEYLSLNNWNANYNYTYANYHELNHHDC
# Outline: as §1
# ELF4 = ELF4 (Homo sapiens, UniProt Q99607 1-663); conditions: protein: recombinant; tags: N-terminal GST; dsDNA, one strand shown
# ELF4, sequence (Q99607 whole entry): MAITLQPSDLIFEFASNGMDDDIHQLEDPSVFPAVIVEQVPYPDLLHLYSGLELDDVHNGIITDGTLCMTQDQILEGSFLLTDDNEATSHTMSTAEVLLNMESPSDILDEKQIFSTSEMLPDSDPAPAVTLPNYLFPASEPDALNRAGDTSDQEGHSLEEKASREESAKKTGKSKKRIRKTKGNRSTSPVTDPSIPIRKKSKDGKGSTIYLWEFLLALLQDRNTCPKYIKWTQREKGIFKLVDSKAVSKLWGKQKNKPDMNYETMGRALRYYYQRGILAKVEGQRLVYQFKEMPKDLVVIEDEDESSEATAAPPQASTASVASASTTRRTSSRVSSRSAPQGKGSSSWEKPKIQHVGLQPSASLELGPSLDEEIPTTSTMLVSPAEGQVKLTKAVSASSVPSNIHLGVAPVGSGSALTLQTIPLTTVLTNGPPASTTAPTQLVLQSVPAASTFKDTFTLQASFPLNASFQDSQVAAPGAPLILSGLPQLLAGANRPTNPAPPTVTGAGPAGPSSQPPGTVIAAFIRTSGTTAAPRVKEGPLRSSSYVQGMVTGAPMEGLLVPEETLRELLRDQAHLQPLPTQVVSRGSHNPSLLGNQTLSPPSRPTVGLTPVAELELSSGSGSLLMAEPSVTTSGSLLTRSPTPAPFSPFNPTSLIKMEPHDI
# Outline: as §1
# ELK4 = target: T3, ELK4 (Homo sapiens, UniProt P28324-2 1-405); conditions: protein: recombinant; tags: N-terminal GST; dsDNA, one strand shown
# T3 sequence: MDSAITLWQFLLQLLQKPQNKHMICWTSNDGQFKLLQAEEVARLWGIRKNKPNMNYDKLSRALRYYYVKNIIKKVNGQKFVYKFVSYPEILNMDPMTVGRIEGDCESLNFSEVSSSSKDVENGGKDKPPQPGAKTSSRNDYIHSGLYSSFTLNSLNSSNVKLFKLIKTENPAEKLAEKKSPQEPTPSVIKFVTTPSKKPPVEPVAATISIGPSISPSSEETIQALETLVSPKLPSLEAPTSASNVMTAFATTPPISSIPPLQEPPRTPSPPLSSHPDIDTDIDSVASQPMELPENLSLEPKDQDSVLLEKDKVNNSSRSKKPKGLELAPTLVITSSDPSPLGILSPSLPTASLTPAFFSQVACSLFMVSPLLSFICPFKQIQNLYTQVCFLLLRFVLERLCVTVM
# Outline: as §1
# ETV2 = target: T4, ETV2 (Homo sapiens, UniProt O00321 1-342); conditions: protein: recombinant; tags: N-terminal GST; dsDNA, one strand shown
# T4 sequence: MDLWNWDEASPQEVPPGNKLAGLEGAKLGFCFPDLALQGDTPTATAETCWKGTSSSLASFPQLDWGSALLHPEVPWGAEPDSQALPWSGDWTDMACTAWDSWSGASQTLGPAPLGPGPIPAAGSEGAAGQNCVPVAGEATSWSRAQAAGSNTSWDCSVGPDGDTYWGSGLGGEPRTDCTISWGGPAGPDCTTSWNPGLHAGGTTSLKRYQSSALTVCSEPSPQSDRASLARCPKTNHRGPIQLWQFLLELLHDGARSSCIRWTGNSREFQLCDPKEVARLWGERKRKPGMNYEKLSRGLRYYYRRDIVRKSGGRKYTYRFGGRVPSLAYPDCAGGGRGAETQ
# Outline: as §1
# ELF3 = target: T5, ELF3 (Homo sapiens, UniProt P78545 1-371); conditions: protein: recombinant; tags: N-terminal GST; dsDNA, one strand shown
# T5 sequence: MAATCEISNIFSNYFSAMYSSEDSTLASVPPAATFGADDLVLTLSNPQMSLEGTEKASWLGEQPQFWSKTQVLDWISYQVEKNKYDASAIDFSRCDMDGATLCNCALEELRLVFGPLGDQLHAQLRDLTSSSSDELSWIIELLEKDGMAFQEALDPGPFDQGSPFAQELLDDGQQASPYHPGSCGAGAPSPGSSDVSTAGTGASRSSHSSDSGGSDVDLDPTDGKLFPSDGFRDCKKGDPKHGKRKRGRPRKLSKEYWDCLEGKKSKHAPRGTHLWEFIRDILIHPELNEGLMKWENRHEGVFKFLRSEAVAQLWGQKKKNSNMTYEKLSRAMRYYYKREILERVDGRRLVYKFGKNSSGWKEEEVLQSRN
# Outline: as §1
# CRX = CRX (Homo sapiens, UniProt O43186 1-299); conditions: protein: recombinant; tags: N-terminal GST; dsDNA, one strand shown
# CRX, sequence (O43186 whole entry): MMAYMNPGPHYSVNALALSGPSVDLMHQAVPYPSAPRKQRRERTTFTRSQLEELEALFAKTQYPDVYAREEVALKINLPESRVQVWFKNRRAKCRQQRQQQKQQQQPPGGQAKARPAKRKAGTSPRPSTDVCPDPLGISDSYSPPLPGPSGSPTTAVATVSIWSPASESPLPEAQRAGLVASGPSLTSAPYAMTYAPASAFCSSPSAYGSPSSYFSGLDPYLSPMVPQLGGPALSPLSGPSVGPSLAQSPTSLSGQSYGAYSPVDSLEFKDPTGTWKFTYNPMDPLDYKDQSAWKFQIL
# Outline: as §1
# ETV1 = ETV1 (Homo sapiens, UniProt P50549 1-477); conditions: protein: recombinant; tags: N-terminal GST; dsDNA, one strand shown
# ETV1, sequence (P50549 whole entry): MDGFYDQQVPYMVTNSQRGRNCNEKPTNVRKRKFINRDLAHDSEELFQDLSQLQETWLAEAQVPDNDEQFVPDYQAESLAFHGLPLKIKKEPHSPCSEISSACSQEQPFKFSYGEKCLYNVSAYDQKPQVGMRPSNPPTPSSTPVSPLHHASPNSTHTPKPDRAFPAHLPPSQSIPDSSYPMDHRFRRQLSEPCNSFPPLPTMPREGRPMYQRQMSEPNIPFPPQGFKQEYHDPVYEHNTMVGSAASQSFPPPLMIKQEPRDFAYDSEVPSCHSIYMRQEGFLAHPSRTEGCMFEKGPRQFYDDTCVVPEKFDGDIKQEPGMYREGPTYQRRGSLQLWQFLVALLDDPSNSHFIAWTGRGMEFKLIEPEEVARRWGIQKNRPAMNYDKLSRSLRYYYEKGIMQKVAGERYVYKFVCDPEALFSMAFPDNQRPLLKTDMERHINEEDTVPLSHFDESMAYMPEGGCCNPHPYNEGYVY
# Outline: as §1
# ERF = target: T6, ERF (Homo sapiens, UniProt P50548 1-548); conditions: protein: recombinant; tags: N-terminal GST; dsDNA, one strand shown
# T6 sequence: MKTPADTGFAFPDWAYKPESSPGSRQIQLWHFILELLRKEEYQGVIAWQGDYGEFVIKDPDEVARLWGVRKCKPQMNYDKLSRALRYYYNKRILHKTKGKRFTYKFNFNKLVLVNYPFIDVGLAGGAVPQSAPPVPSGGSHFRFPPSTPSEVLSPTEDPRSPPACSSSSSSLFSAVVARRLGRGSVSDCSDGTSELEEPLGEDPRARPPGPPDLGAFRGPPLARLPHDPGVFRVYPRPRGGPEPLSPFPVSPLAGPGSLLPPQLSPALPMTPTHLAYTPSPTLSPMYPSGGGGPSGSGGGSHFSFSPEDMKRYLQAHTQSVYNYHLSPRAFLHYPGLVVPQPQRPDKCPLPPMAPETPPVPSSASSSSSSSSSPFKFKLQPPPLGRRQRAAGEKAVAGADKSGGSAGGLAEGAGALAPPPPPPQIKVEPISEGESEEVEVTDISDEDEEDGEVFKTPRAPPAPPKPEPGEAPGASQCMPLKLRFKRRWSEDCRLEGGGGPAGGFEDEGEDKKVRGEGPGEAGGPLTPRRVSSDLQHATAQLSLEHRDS
# Outline: as §1
# ETV3L = target: T7, ETV3L (Homo sapiens, UniProt Q6ZN32 1-361); conditions: protein: recombinant; tags: N-terminal GST; dsDNA, one strand shown
# T7 sequence: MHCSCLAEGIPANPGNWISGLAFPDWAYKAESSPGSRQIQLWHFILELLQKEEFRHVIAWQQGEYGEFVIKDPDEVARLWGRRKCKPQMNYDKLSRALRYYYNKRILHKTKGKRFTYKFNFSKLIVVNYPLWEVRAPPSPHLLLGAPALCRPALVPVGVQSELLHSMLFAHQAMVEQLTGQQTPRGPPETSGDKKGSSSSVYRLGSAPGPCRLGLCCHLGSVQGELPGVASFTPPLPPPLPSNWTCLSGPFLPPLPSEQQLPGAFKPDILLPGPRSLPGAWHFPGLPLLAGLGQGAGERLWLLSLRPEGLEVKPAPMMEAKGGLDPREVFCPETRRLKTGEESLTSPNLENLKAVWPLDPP
# Outline: as §1
# ETS2 = target: T8, ETS2 (Homo sapiens, UniProt P15036 1-469); conditions: protein: recombinant; tags: N-terminal GST; dsDNA, one strand shown
# T8 sequence: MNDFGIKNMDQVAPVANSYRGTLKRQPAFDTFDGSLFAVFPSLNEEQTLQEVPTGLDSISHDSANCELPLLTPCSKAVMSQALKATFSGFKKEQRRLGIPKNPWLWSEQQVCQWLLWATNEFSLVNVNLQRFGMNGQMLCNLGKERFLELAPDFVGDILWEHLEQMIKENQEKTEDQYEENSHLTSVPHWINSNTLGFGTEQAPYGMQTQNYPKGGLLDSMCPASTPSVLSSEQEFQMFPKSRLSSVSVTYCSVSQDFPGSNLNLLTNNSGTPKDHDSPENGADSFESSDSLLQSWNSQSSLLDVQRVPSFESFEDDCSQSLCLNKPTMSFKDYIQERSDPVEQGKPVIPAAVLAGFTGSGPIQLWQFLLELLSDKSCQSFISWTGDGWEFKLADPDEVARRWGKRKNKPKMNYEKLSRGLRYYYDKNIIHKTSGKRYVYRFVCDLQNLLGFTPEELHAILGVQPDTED
# Outline: as §1
# SPDEF = target: T9, SPDEF (Homo sapiens, UniProt O95238 1-335); conditions: protein: recombinant; tags: N-terminal GST; dsDNA, one strand shown
# T9 sequence: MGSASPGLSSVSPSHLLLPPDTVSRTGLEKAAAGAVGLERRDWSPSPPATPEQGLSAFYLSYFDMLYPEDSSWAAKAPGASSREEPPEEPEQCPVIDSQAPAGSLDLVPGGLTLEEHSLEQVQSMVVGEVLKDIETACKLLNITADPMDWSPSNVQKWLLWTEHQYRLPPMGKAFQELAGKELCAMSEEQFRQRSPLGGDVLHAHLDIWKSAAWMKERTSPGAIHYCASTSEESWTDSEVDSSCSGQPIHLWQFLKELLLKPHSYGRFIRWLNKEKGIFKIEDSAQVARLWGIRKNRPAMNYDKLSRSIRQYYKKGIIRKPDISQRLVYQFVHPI
# Outline: as §1
# ETV7 = target: T10, ETV7 (Homo sapiens, UniProt Q9Y603 1-341); conditions: protein: recombinant; tags: N-terminal GST; dsDNA, one strand shown
# T10 sequence: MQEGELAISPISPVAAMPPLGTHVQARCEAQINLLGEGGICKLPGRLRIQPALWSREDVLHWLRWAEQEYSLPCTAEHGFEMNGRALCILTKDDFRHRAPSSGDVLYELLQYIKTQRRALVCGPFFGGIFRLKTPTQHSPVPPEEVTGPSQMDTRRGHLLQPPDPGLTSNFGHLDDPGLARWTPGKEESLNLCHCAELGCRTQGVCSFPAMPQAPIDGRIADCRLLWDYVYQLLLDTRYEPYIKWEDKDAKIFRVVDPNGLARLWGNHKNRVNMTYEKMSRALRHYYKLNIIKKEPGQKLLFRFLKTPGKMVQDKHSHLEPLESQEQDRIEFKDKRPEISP
# Outline: as §1
# ELF5 = target: T11, ELF5 (Homo sapiens, UniProt Q9UKW6-2 1-255); conditions: protein: recombinant; tags: N-terminal GST; dsDNA, one strand shown
# T11 sequence: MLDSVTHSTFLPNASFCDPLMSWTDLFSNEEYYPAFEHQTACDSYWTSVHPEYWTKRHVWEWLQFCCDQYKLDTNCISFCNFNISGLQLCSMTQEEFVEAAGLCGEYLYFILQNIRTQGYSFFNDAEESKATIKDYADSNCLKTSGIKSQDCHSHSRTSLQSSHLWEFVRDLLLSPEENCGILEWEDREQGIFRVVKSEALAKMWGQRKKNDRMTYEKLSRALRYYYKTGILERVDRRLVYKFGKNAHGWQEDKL
# Outline: as §1
# ETV3 = target: T12, ETV3 (Homo sapiens, UniProt P41162-2 1-143); conditions: protein: recombinant; tags: N-terminal GST; dsDNA, one strand shown
# T12 sequence: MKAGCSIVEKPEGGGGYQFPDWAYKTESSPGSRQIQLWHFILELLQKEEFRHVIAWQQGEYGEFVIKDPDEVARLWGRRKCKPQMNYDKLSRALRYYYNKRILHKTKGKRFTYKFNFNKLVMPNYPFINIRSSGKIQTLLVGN
# Outline: as §1
# ETV6 = ETV6 (Homo sapiens, UniProt P41212 1-452); conditions: protein: recombinant; tags: N-terminal GST; dsDNA, one strand shown
# ETV6, sequence (P41212 whole entry): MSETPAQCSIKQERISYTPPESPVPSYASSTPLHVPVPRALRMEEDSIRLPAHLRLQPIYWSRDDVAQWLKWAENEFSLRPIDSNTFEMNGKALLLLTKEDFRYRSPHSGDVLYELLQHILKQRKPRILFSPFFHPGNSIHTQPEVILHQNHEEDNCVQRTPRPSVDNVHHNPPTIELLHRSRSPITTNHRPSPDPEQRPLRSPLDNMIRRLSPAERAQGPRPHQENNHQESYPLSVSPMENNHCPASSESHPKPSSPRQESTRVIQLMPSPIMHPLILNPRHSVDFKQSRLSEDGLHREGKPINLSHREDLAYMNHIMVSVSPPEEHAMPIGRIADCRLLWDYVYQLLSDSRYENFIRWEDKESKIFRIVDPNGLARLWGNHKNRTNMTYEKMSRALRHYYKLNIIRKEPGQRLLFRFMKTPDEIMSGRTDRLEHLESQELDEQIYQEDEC
# Outline: as §1
sequence,measurement,setting,value
ACTCCG,binding signal,FEV,"1.49 fold enrichment (6-mer frequency, TF over GST control)"
same,binding signal,ETV5,"1.44 fold enrichment (6-mer frequency, TF over GST control)"
same,binding signal,HSF1,"1.16 fold enrichment (6-mer frequency, TF over GST control)"
same,binding signal,SPIC,"1.35 fold enrichment (6-mer frequency, TF over GST control)"
same,binding signal,ELF4,"1.58 fold enrichment (6-mer frequency, TF over GST control)"
same,binding signal,ELK4,"1.4 fold enrichment (6-mer frequency, TF over GST control)"
same,binding signal,ETV2,"1.4 fold enrichment (6-mer frequency, TF over GST control)"
same,binding signal,ELF3,"1.33 fold enrichment (6-mer frequency, TF over GST control)"
same,binding signal,CRX,"1.04 fold enrichment (6-mer frequency, TF over GST control)"
same,binding signal,ETV1,"1.47 fold enrichment (6-mer frequency, TF over GST control)"
same,binding signal,ERF,"1.37 fold enrichment (6-mer frequency, TF over GST control)"
same,binding signal,ETV3L,"1.52 fold enrichment (6-mer frequency, TF over GST control)"
same,binding signal,ETS2,"1.46 fold enrichment (6-mer frequency, TF over GST control)"
same,binding signal,SPDEF,"1.59 fold enrichment (6-mer frequency, TF over GST control)"
same,binding signal,ETV7,"1.4 fold enrichment (6-mer frequency, TF over GST control)"
same,binding signal,ELF5,"1.32 fold enrichment (6-mer frequency, TF over GST control)"
same,binding signal,ETV3,"1.51 fold enrichment (6-mer frequency, TF over GST control)"
same,binding signal,ETV6,"1.47 fold enrichment (6-mer frequency, TF over GST control)"
